Consider 40 molecules from PubChem BioAssay (NCI).

Where “and” joins values, the source holds several entries; their conditions need not be identical. Equal entries are not always repeated. Compounds without any hit were thinned out: in the full panel of roughly 83,000, 20% have a hit.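 Cell lines were cultured in 96-well plates, exposed to a single compound concentration, and assessed for percent growth 48 hours later.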 Calls of active or inactive are those of the source.

In the experiment the test system is HS 578T breast. Put plainly: NCI-60 one-dose screen, 48 h (100 = growth as untreated, 0 = no growth, -100 = all killed). To be noted: 10 µM unless noted. The protocol: Growth inhibition of the HS 578T human tumor cell line is measured as a screen for anti-cancer activity. Cells are grown in 96 well plates and exposed to the test compound for 48 hours. Compounds are tested at a single concentration, which is 10^-5 M for most compounds. The reported endpoint is percent growth (GI% or GIPRCNT), where numbers from 0 - 100% represent growth inhibition, and numbers from -100% - 0 represent cell death. For example, a value of 40 represents 60% growth inhibition. A value of 0 means no net growth occurred over the course of the experiment. A value of -40 indicates 40% of cells at the beginning of the experiment died by the end of the experiment. A value of -100 means all cells are dead at the end of the experiment.
NCI-60 Human Tumor Cell Lines Screen was performed using the standard one-dose NCI protocol, which is described in more detail at https://dtp.cancer.gov/discovery_development/nci-60/default.htm.
Compounds with GIPRCNT values below 10 were considered active. Activity score was based on GIPRCNT using the following formula: […]
Score is 0 for GIPRCNT values of 100 or above, 50 for GIPRCNT values of 0, and 100 for GIPRCNT values of -100.
`CC[CH2][Sn]([Cl])([Cl])[CH2]CC.Oc1ccccc1C=NCCN=Cc1ccccc1O`: the growth was 77.7% (inactive) and 48.6% (inactive).

For the molecule `C[C@]12CCc3sc(Nc4ccc(O)cc4)nc3C1=CC[C@@H]1[C@@H]2CC[C@]2(C)C(=O)CC[C@@H]12`, the growth is 53.6% (inactive).

As for `c1ccc(CCN2CCCCC2)nc1`, the growth is 109% (inactive).

As to `O=C(O)C(F)F`, the growth was 96.2% (inactive).

Take `N#CCCc1ccccc1`: the growth is 118% (inactive).

As to `COc1ccc2c(c1)c(-c1nc(-c3cn(C)c4ncccc34)cs1)cn2CCCCN1CCOCC1`, the growth was 18.8% (inactive).

In the case of `C[C@@]12CCCc3coc(c31)C(=O)c1cc3c(cc12)C(=O)C1=C(NCCS1(=O)=O)C3=O`, the growth was -12.3% (active).

Take `c1ccc2c(c1)sc1ccccc12`: the growth is 104% (inactive).

In the case of `C=CC1CN2CCC1CC2C(O)c1ccnc2ccccc12` (stereo not given), the growth was 117% (inactive).

Take `CCCC1CCCCC12C(=O)NC(=O)NC2=O` (stereo not given): the growth was 91.8% (inactive) and 106% (inactive).

As to `CCOC(=O)c1ccccc1C(=O)OCC`, the growth was 95.5% (inactive).

Take `COC(=O)C1=CO[C@@H](C)[C@@H]2CN3CCc4c([nH]c5cc(OC)ccc45)[C@@H]3C[C@H]12`: the growth is 94.5% (inactive).

With `Oc1cc(Cl)ccc1Oc1ccc(Cl)cc1Cl`, the growth is -18.1% (active).

For `CC[C@H](C)[C@H](NC(=O)C12CC(NC)(C1)C2)C(=O)N(C)[C@H](C[C@@H](OC(C)=O)c1nc(C(=O)N[C@@H](Cc2ccccc2)C[C@H](C)C(=O)OC)cs1)C(C)C`, the growth is 39.2% (inactive).

On to `O=C(O)c1ccccc1N(CCO)CCCl`, for which the growth is 120% (inactive).

Turning to `CN1CCC2(CC1)C(C#N)C(=O)NC(=O)C2C#N` (stereo not given), the growth was 113% (inactive).

For the molecule `CSc1cc(/C=C(\C)[C@@H]2C[C@@H]3O[C@]3(C)CCC[C@H](C)[C@H](O)[C@@H](C)C(=O)C(C)(C)[C@@H](O)CC(=O)O2)n(CCNC(=O)OC(C)(C)C)n1`, the growth was 75.5% (inactive).

For `CO[C@@H]([CH2][Hg][O]C(=O)c1ccccc1)[C@@H]([CH2][Hg][O]C(=O)c1ccccc1)OC`, the growth was 113% (inactive).

On to `Oc1cc(N2CC2)c(O)cc1N1CC1`, for which the growth is -17.4% (active).

`CC1OC(=O)C(C(C)C)NC(=O)C(C(C)C)OC(=O)C(C(C)C)NC(=O)C(C)OC(=O)C(C(C)C)NC(=O)C(C(C)C)OC(=O)C(C(C)C)NC(=O)C(C)OC(=O)C(C(C)C)NC(=O)C(C(C)C)OC(=O)C(C(C)C)NC1=O` (stereo not given): the growth was -63.9% (active).

Take `[N-]=[N+]=CC(=O)CCC(=O)C=[N+]=[N-]`: the growth is 95.3% (inactive).

`CC[C@H](C)[C@H](NC(=O)[C@H]1CCCCN1C)C(=O)N(C)[C@H](C[C@@H](OC(C)=O)c1nc(C(=O)NC23C4C5C2C2C3C4C52C(=O)OC)cs1)C(C)C` (stereo not given in full): the growth was 34.3% (inactive).

With `O=[N+]([O-])c1ccc2scc3c4ccccc4nc-3c2c1`, the growth was -2.07% (active).

`O=[N+]([O-])c1ccc(CI)cc1`: the growth was 111% (inactive).

Take `Clc1ccc(COC(Cn2ccnc2)c2ccc(Cl)cc2Cl)c(Cl)c1` (stereo not given): the growth was 74.3% (inactive).

With `C[C@@H]1C/C=C\C(=O)O[C@H](/C=C/C#C/C=C/C(C)(C)[C@@H](O)c2cccc(O)c2Br)[C@@H](C)/C=C/[C@H](C)C[C@H](OC(N)=O)C1`, the growth was 54.8% (inactive).

`O=C1CCCCC1CN1CCCCC1` (stereo not given): the growth is 107% (inactive).

In the case of `C[C@]12CC[C@H]3[C@@H](C[C@@H]4SC(Nc5cccc(F)c5)=N[C@@]45CC(=O)CC[C@]35C)[C@@H]1CCC2=O`, the growth was 35.4% (inactive).

For the molecule `C=C[Se]CC(=O)/C=C/c1ccccc1`, the growth was 66.1% (inactive).

For the molecule `c1ccc2c(c1)O[As](O[As]1Oc3ccccc3O1)O2`, the growth was 38.8% (inactive).

Regarding `O=C(NC1=NCC[Se]1)c1ccccc1O`, the growth is 35.5% (inactive).

On to `CCCN1C(=O)NC(=O)C(CC)(N2C(=O)c3c(F)c(F)c(F)c(F)c3C2=O)C1=O` (stereo not given), for which the growth is -24.6% (active).

As for `O=C1NC(=O)C(=Cc2ccccc2)C(=O)N1`, the growth was 119% (inactive) and 103% (inactive).

Regarding `CC[C@H](CC[C@@H](C)[C@H]1CC[C@H]2[C@@H]3CC[C@H]4C[C@]5(CC[C@]4(C)[C@H]3CC[C@]12C)OO[C@](C)(C(F)(F)F)O5)C(C)C`, the growth is 99.8% (inactive).

With `Nc1ccc(P(=O)(O)O)cc1`, the growth is 110% (inactive).

Take `CN(C)c1ccc([N+](=O)[O-])c([N+](=O)[O-])c1`: the growth is 96.4% (inactive) and 103% (inactive).

Take `COC(=O)C1=CCCN(C)C1`: the growth was 104% (inactive) and 117% (inactive).

For `O=C(O)c1ccc(=O)[nH]c1`, the growth was 98.5% (inactive) and 102% (inactive).

For `CCCC(C)SP(=S)(SC(C)CCC)SC(C)CCC` (stereo not given), the growth is 108% (inactive).

On to `CC1=C([Te]c2ccccc2)C(=O)c2ccccc2C1=O`, for which the growth was -22.4% (active).
